# Results reported in PubChem BioAssay (NCI).
# Where “and” joins values, the source holds several entries; their conditions need not be identical. Equal entries are not always repeated. This is part of a sample that, as a whole, favours compounds with a hit. Of some 79,000 tested, about 15% had one in any assay. Calls of active or inactive are those of the source. Rule as the data show it: active = growth inhibition above about 70%; inactive = the rest.
# Experiment: NCI Yeast Anticancer Drug Screen. Data for the sgs1 mgt1 strain (AID 161);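 also: 0% = growth of cultures given vehicle only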
# Conditions: S. cerevisiae sgs1 mgt1 strain, at 5.0 µM (retest, dose inferred, filed as 0.5), stronger effect = higher value
# How it was run: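 Compounds are added to genetically altered yeast, and growth is compared with cultures given vehicle alone to give percent inhibition.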
row,Compound,growth inhibition
1,COc1ccc(/C=C2\CCc3ccccc3C2=O)cc1OC,37% (inactive)
2,CC(C)c1ccc(O)c(=O)cc1,4% (inactive) and 6% (inactive)
3,O=Cc1ccccc1B(O)O,-25% (inactive)
4,OCC(O)C(O)C(O)C(O)c1nc2ccccc2[nH]1 (stereo unspecified),3% (inactive) and -6% (inactive)
5,CC(=O)CC[N+](C)(C)C,13% (inactive)
6,O=C(O)[C@H]1[C@@H](C2CCCCC2)O[C@@H](C2CCCCC2)O[C@H]1C(F)(F)F,-25% (inactive)
7,CN(NC(=O)/C(=C/C=C/c1ccccc1)NC(=O)c1ccccc1)C1=C(Cl)C(=O)[N+](c2ccccc2)=CC1,-6% (inactive)
8,CCCCOc1ccc(Nc2c3ccccc3nc3ccccc23)cc1,10% (inactive)
9,N#C/C(=C1C=C/C(=N\O)C(Cl)=C\1)c1ccccc1,52% (inactive)
10,COc1cccc2c1C(=O)c1c(O)c3c(c(O)c1C2=O)CC(O)(C(=O)CO)CC3OC1CC(N)C(O)C(C)O1 (stereo unspecified),7% (inactive) and 16% (inactive) and 25% (inactive)
11,COc1ccc(C(=O)OCCc2ccccc2)cc1,7% (inactive)
12,Cc1c2ccncc2c(C)c2c1oc1ccccc12,4% (inactive)
13,CCCC#CCOC(=O)c1cc([N+](=O)[O-])cc([N+](=O)[O-])c1,97% (active)
14,Nc1nc(Nc2ccccc2)nc(Nc2ccccc2)n1,3% (inactive)
15,COc1ccc(/C=C2\S/C(=N/Nc3nc(-c4ccccc4)cs3)NC2=O)cc1OC,-4% (inactive)
16,CCCCCCCCCCCC[N+](C)(C)Cc1ccccc1 (tested in a mixture with another compound),93% (active) and 95% (active) and 89% (active)
17,CC(O)CN1C(=O)c2cccc3cc([N+](=O)[O-])cc(c23)C1=O (stereo unspecified),-13% (inactive)
18,Cc1cc(SC#N)ccc1O,-2% (inactive) and 6% (inactive)

row,Compound,growth inhibition
1,Cn1c(COc2ccc(/C=N/NC(=O)CCC(=O)N/N=C/c3ccc(OCc4c[n+]5ccccc5n4C)cc3)cc2)c[n+]2ccccc12,-1% (inactive)
2,COC1=C(N=[N+]=[N-])C(=O)c2ncccc2C1=O,42% (inactive)
3,CCN(CC)c1ccc(N=Nc2cc(S(=O)(=O)O)ccc2O)c(O)c1,-13% (inactive)
4,O=C1C(C(O)(C(F)(F)F)C(F)(F)F)CCC1C(O)(C(F)(F)F)C(F)(F)F (stereo unspecified),4% (inactive)
5,COc1nc(N)c(N=CC(OC(C)=O)C(OC(C)=O)C(COC(C)=O)OC(C)=O)c(=O)n1C (stereo unspecified),8% (inactive) and 6% (inactive) and 29% (inactive)
6,CN(C)CCNC(=O)c1cccc2nc3c(ccc4ccccc43)nc12,3% (inactive)
7,O=S(=O)(CCC[C@H]1[C@@H](CCOCc2ccccc2)C2CCCN1O2)c1ccccc1 (stereo partly specified),9% (inactive)
8,CCC(C)/C(C)=N/NC(N)=O (stereo unspecified),5% (inactive)
9,Nc1c([N+](=O)[O-])cc2c3c(cccc13)CC2,16% (inactive)
10,CC1=Cc2ccc(C)cc2C(=O)C1=O,43% (inactive)
11,C=Cc1c(C)c(O)cc2c1-c1ccc(O)c(C)c1CC2,55% (inactive)
12,NCC(O)CSCc1ccc(Cl)cc1 (stereo unspecified),-7% (inactive)
13,C[n+]1c(-c2ccc(NC(=O)c3ccc(C(=O)Nc4ccc(-c5cn6ccccc6[n+]5C)cc4)cc3)cc2)cn2ccccc21,15% (inactive)
14,Nc1ccccc1SSc1ccccc1N,67% (inactive) and 13% (inactive) and 41% (inactive)
15,CCCCCCCCCCCC[N+](C)(C)C,-8% (inactive) and -3% (inactive) and 49% (inactive)
16,CNC(=O)OCc1c(COC(=O)NC)c(C)n(-c2ccc(Cl)c(Cl)c2)c1C,5% (inactive)
17,[O-]c1c2cc(-[n+]3c(-c4ccccc4)cc(-c4ccccc4)cc3-c3ccccc3)cc1COCCOCCOCCOCCOC2,-11% (inactive)
18,C[Si](C)(C)Cc1ccccc1C(=O)O,9% (inactive)
